Test results published in PubChem BioAssay (Tox21).
Values without a mark were called inactive. Inconclusive results are not listed. Entries that show only a call come without a potency. Calls of active or inactive are those of the source. Unless noted, calls follow the shape of the dose curve; as a rule, active = well fitted curve in the direction sought with a large enough effect in the repeat runs; inconclusive = weak or mixed curves; inactive = no such curve, though single readings can be large; an effect the other way counts as inactive or inconclusive.

How the values were obtained:
[1] = qHTS assay to test for compound auto fluorescence at 535 nm (green) in HEK293 cells (AID 720680); conditions: green autofluorescence 485/535 nm; series mostly up to 91.3 µM
[2] = qHTS assay to test for compound auto fluorescence at 460 nm (blue) in HEK293 cell free culture (AID 720681); conditions: cell-free medium, autofluorescence 405/460 nm (blue); series mostly up to 91.3 µM
Summary of the method: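 Compounds were added to cell-free DMEM with 10% FBS and fluorescence read directly. The blue channel used 405 nm excitation and 460 nm emission, with triamterene as the reference fluorophore.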

[3] = qHTS assay to test for compound auto fluorescence at 535 nm (green) in HEK293 cell free culture (AID 720682); conditions: cell-free medium, green autofluorescence 485/535 nm, stronger effect = higher value; series mostly up to 91.3 µM
Summary of the method: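 Steps: dispense DMEM/10% FBS into empty wells; pin in compound or DMSO; measure fluorescence at 485/535 nm. Values are fluorescein equivalents.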

[4] = qHTS assay to test for compound auto fluorescence at 590 nm (red) in HEK293 cell free culture (AID 720683); conditions: cell-free medium autofluorescence, Ex540/Em590 red; series mostly up to 91.3 µM
Summary of the method: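 Cell-free wells of DMEM with 10% FBS received compound, and intrinsic fluorescence was read at excitation/emission 540/590 nm. Values expressed as equivalence to Rose Bengal sodium.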

[5] = qHTS assay to test for compound auto fluorescence at 590 nm (red) in HepG2 cell free culture (AID 720684); conditions: cell-free medium autofluorescence, red 540/590 nm; series mostly up to 91.3 µM
Summary of the method: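 Compound was pinned into wells holding MEM with 10% FBS and no cells, and red fluorescence was read at Ex/Em 540/590 nm. Signal is expressed as auto fluorescence equivalency relative to Rose Bengal sodium.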

[6] = qHTS assay to test for compound auto fluorescence at 460 nm (blue) in HepG2 cell free culture (AID 720685); conditions: Cell-free culture medium, blue autofluorescence 405/460 nm; series mostly up to 91.3 µM
Summary of the method: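 Compound (23 nL) or DMSO pinned into cell-free MEM with 10% FBS; blue fluorescence read at 405/460 nm excitation/emission, expressed as auto-fluorescence equivalency to triamterene.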

[7] = qHTS assay to test for compound auto fluorescence at 535 nm (green) in HepG2 cell free culture (AID 720686); conditions: Cell-free medium, green autofluorescence 485/535 nm; series mostly up to 91.3 µM
[8] = qHTS assay to test for compound auto fluorescence at 460 nm (blue) in HepG2 cells (AID 720687); conditions: autofluorescence 405/460 nm, 1 h; series mostly up to 91.3 µM
Summary of the method: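 HepG2 cells in MEM with 10% FBS, attached overnight at 37 C, were exposed to compound or DMSO for 1 hr at 37 C, 5% CO2. Blue fluorescence was read at 405/460 nm, with triamterene as reference fluorophore.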

[9] = target: Glucocorticoid receptor (Homo sapiens) (UniProt P04150); assay: qHTS assay to identify small molecule agonists of the glucocorticoid receptor (GR) signaling pathway (AID 720691; active = well fitted activation curve with a large enough effect in the signal ratio in the repeat runs, not every such curve was filed as active; the % refers to the signal ratio); conditions: GR-bla HeLa, beta-lactamase reporter ratio, 18 h; series mostly up to 62.4 µM
Sequence of Glucocorticoid receptor (Homo sapiens) (P04150 whole entry, looked up): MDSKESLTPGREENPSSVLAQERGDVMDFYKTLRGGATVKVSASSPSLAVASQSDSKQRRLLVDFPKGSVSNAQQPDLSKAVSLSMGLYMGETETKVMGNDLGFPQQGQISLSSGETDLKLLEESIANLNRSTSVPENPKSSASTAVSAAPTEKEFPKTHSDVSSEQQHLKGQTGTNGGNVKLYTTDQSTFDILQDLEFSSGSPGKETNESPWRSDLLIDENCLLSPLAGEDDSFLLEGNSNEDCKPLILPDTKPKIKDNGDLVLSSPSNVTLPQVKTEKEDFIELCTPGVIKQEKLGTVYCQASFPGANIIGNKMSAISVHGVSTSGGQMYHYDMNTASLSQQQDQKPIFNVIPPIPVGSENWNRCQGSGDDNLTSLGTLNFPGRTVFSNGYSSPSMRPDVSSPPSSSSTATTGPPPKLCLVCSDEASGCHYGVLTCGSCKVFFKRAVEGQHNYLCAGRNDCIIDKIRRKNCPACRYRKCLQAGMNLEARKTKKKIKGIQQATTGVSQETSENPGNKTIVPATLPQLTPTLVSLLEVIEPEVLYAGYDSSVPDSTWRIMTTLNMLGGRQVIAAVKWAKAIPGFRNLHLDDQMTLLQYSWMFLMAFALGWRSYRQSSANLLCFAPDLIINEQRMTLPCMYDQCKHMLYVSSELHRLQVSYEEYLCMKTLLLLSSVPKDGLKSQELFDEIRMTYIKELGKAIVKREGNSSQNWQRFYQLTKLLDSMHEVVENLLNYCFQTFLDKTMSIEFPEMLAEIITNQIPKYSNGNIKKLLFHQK
Summary of the method: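 Fluorescence intensity from LiveBLAzer B/G FRET substrate (2 h, room temperature) reports beta-lactamase expression driven by the glucocorticoid response element in GR-bla HeLa cells after 18 h compound exposure at 37 C.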

[10] = qHTS assay to identify small molecule antagonists of the glucocorticoid receptor (GR) signaling pathway - cell viability counter screen (AID 720693); conditions: GR-bla HeLa viability, CellTiter-Glo luminescence, 18 h, with 5 nM dexamethasone present; series mostly up to 58.5 µM; also: nearly all actives have a fitted effect of over 55% in size
[11] = qHTS assay for identifying genotoxic compounds that show differential cytotoxicity against isogenic chicken DT40 cell lines with known DNA damage response pathways - wild type cell line (AID 743012); conditions: DT40 wild type chicken cells viability, CellTiter-Glo, 40 h; series mostly up to 68.4 µM; also: nearly all actives have a fitted effect of over 60% in size; also: potency is read from the fitted curve at half-maximal effect
Summary of the method: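 Wild type DT40, 300 cells/well, ~0.5 h settle at 37 C/5% CO2; compounds in DMSO added by pintool; 40 h at 37 C/5% CO2; CellTiter-Glo, 30 min RT; luminescence.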

[12] = qHTS assay for identifying genotoxic compounds that show differential cytotoxicity against isogenic chicken DT40 cell lines with known DNA damage response pathways - Rev3 mutant cell line (AID 743014); conditions: chicken DT40 Rev3-/- viability, CellTiter-Glo, 40 h; series mostly up to 68.4 µM; also: nearly all actives have a fitted effect of over 55% in size; also: potency is read from the fitted curve at half-maximal effect
[13] = qHTS assay for identifying genotoxic compounds that show differential cytotoxicity against isogenic chicken DT40 cell lines with known DNA damage response pathways - Rad54/Ku70 mutant cell line (AID 743015); conditions: DT40 Rad54/Ku70 mutant viability, CellTiter-Glo, 40 h; series mostly up to 66.8 µM; also: nearly all actives have a fitted effect of over 60% in size; also: potency is read from the fitted curve at half-maximal effect
[14] = qHTS assay to identify small molecule antagonists of the androgen receptor (AR) signaling pathway - cell viability counter screen (AID 743033; also: nearly all actives have a fitted effect of over 45% in size); conditions: AR-bla HEK293 viability, CellTiter-Glo luminescence, 16 h; series mostly up to 58.5 µM
[15] = target: Androgen receptor (Homo sapiens) (UniProt P10275); assay: qHTS assay to identify small molecule agonists of the androgen receptor (AR) signaling pathway (AID 743036; active = well fitted activation curve with a large enough effect in the signal ratio in the repeat runs, with a control signal flat, not every such curve was filed as active; the % refers to the signal ratio); conditions: HEK293 AR-UAS-bla GripTite, beta-lactamase FRET ratio, 16 h; series mostly up to 62.4 µM
Sequence of Androgen receptor (Homo sapiens) (P10275 whole entry, looked up): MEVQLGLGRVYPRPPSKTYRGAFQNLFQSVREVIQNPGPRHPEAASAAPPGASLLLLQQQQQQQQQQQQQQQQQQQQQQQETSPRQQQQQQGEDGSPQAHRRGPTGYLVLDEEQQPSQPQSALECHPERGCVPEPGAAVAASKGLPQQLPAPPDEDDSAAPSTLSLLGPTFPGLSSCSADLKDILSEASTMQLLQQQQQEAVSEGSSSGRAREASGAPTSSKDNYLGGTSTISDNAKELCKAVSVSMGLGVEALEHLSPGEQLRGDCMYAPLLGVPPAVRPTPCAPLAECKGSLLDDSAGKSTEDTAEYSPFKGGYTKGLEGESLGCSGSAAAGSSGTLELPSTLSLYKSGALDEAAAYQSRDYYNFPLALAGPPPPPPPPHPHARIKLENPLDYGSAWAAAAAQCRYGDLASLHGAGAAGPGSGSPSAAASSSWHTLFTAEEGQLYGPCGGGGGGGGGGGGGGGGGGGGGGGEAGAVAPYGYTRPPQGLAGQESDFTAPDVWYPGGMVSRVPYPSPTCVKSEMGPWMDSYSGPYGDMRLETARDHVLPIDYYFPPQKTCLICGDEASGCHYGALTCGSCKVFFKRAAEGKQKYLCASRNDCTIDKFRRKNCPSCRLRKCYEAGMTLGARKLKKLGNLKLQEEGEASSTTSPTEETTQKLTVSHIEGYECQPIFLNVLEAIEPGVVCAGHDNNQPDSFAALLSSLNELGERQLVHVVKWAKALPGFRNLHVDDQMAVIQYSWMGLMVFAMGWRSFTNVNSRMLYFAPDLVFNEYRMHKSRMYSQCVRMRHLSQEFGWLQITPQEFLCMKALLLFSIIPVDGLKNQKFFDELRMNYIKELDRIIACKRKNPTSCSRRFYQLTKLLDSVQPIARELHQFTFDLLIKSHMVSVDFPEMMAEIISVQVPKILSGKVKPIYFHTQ
Summary of the method: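 Reporter line: GeneBLAzer AR-UAS-bla-GripTite (HEK293). Steps: plate cells, 4 h rest, add compounds, 16 h at 37C, add LiveBLAzer B/G substrate, 2 h at RT, read fluorescence.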

[16] = target: Androgen receptor (Homo sapiens) (UniProt P10275); assay: qHTS assay to identify small molecule agonists of the androgen receptor (AR) signaling pathway using the MDA cell line (AID 743040; also: nearly all actives have a fitted effect of over 20% in size); conditions: MDA-kb2 AR-luc cells, MMTV luciferase, 16 h, stronger effect = higher value; series mostly up to 70.3 µM
Summary of the method: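 MDA-kb2 breast carcinoma cells carrying MMTV-luciferase (responsive to AR and GR), plated 5 h then treated 16 h with compounds at 37C, 0% CO2. Read-out was ONE-Glo luminescence after 30 min at room temperature.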

[17] = qHTS assay to identify small molecule antagonists of the androgen receptor (AR) signaling pathway using the MDA cell line - cell viability counter screen (AID 743041; also: nearly all actives have a fitted effect of over 45% in size); conditions: MDA-kb2 viability, CellTiter-Fluor, 16 h, cells co-treated with R1881 androgen agonist; series mostly up to 70.3 µM
Summary of the method: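 MDA-kb2 AR-luc cells (MMTV-luciferase, AR/GR responsive) treated with compounds plus R1881 agonist for 16 h at 37C. CellTiter-Fluor added at 15.5 h; fluorescence read after 30 min in the same wells.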

[18] = target: Androgen receptor (Homo sapiens) (UniProt P10275); assay: qHTS assay to identify small molecule antagonists of the androgen receptor (AR) signaling pathway using the MDA cell line (AID 743042; also: nearly all actives have a fitted effect of over 55% in size); conditions: MDA-kb2 AR-luc, MMTV luciferase, R1881 antagonist, 16 h; series mostly up to 70.3 µM
Summary of the method: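 MDA-kb2 breast carcinoma cells carrying MMTV-luciferase (AR/GR responsive) were co-treated with compounds and the agonist R1881 for 16 h at 37C. Inhibition read as ONE-Glo luminescence; CellTiter-Fluor fluorescence measured in parallel for cytotoxicity.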

[19] = target: Glucocorticoid receptor (Homo sapiens) (UniProt P04150); assay: qHTS assay to identify small molecule antagonists of the glucocorticoid receptor (GR) signaling pathway (AID 720692; active = well fitted inhibition curve with a large enough effect in the signal ratio in the repeat runs, not every such curve was filed as active; the % refers to the signal ratio); conditions: GR-bla HeLa, beta-lactamase FRET ratio, dexamethasone-stimulated, 18 h; series mostly up to 58.5 µM
Summary of the method: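 HeLa GR-bla cells; cmpd + dex 5 nM final, 18 h 37 C; LiveBLAzer B/G FRET substrate 2 h RT; fluorescence intensity read. Antagonist mode, qHTS.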

Compound: CCCCCCOc1ccccc1C(N)=O
- outcome [1]: inactive
- outcome [2]: inactive
- outcome [3]: inactive
- outcome [4]: inactive
- outcome [5]: inactive
- outcome [6]: inactive
- outcome [7]: inactive
- outcome [8]: inactive
- Potency [9]: inactive
- outcome [10]: inactive
- Potency [11]: 23.7 µM (active)
- Potency [12]: 21.1 µM (active)
- Potency [13]: 21.1 µM (active)

Compound: C=C(C)C(=O)OCCN(CC)CC
- outcome [1]: inactive
- outcome [2]: inactive
- outcome [3]: inactive
- outcome [4]: inactive
- outcome [5]: inactive
- outcome [6]: inactive
- outcome [7]: inactive
- outcome [8]: inactive
- Potency [9]: inactive
- outcome [10]: inactive
- Potency [11]: inactive
- Potency [12]: inactive
- Potency [13]: inactive
- Potency [14]: inactive
- outcome [15]: inactive
- outcome [16]: inactive
- Potency [17]: inactive
- Potency [18]: inactive

Compound: CC(C)CCCCOC(=O)c1ccccc1C(=O)OCCCCC(C)C
- outcome [1]: inactive
- outcome [2]: inactive
- outcome [3]: inactive
- outcome [4]: inactive
- outcome [5]: inactive
- outcome [6]: inactive
- outcome [7]: inactive
- outcome [8]: inactive
- Potency [9]: inactive
- outcome [10]: inactive
- Potency [11]: inactive
- Potency [12]: inactive
- Potency [13]: inactive
- Potency [14]: inactive
- Potency [17]: inactive

Compound: CCCN1C[C@H](CSC)C[C@@H]2c3cccc4[nH]cc(c34)C[C@H]21
- outcome [1]: inactive
- outcome [2]: inactive
- outcome [3]: inactive
- outcome [4]: inactive
- outcome [5]: inactive
- outcome [6]: inactive
- outcome [7]: inactive
- outcome [8]: inactive
- Potency [9]: inactive
- outcome [19]: inactive
- Potency [12]: inactive
- Potency [14]: inactive

Compound: C=Cc1ccccn1
- outcome [1]: inactive
- outcome [2]: inactive
- outcome [3]: inactive
- outcome [4]: inactive
- outcome [5]: inactive
- outcome [6]: inactive
- outcome [7]: inactive
- outcome [8]: inactive
- Potency [9]: inactive
- outcome [19]: inactive
- Potency [11]: inactive
- Potency [12]: inactive
- Potency [13]: inactive
- Potency [14]: inactive
- Potency [17]: inactive

Compound: O=C1c2cccc3c2[C@H](CCC3)CN1[C@@H]1CN2CCC1CC2
- outcome [1]: inactive
- outcome [2]: inactive
- outcome [3]: inactive
- outcome [4]: inactive
- outcome [5]: inactive
- outcome [6]: inactive
- outcome [7]: inactive
- outcome [8]: inactive
- Potency [9]: inactive
- outcome [10]: inactive
- Potency [11]: 11.9 µM (active)
- Potency [13]: 23.7 µM (active)

Compound: CC(=O)/C=C/C1C(C)=CCC(C)C1(C)C (centres undefined)
- outcome [1]: inactive
- outcome [2]: inactive
- outcome [3]: inactive
- outcome [4]: inactive
- outcome [5]: inactive
- outcome [6]: inactive
- outcome [7]: inactive
- outcome [8]: inactive
- Potency [9]: inactive
- outcome [19]: inactive
- outcome [10]: inactive
- Potency [13]: 48.6 µM (active)
- Potency [14]: inactive
- Potency [17]: inactive

Compound: Cc1c(I)c(=O)n(-c2ccccc2)n1C
- outcome [1]: inactive
- outcome [2]: inactive
- outcome [3]: inactive
- outcome [4]: inactive
- outcome [5]: inactive
- outcome [6]: inactive
- outcome [7]: inactive
- outcome [8]: inactive
- Potency [9]: inactive
- outcome [10]: inactive
- Potency [11]: inactive
- Potency [12]: inactive
- Potency [13]: inactive
- Potency [14]: inactive
- Potency [17]: inactive
